# Assay results: PubChem BioAssay (EPA / NIEHS)
# Records with an inconclusive call do not appear. Calls of active or inactive are those of the source. Rule for the calls: active = hit-call score of the fitted dose curve at least 0.9, where 1 is the maximum; inconclusive = response in the unintended direction; inactive = score below 0.9.
# Key:
# [1] = target: GAL4 Transcription Factor (Internal Marker), GAL4 (gene 855828) (UniProt P04386); experiment: ATG_GAL4_XSP2: Attagene TRANS-FACTORIAL Multi-Species (XSP2) HepG2 Assay for GAL4 Transcription Factor (Internal Marker) (AID 2283814);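 note: GAL4 reporter mRNA background control in MRTU transfected cells not a receptor target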
# Experimental: ATG_XSP2_multi-species_TRANS is a cell-based, multiplexed assay created by modifying the existing Attagene TRANS-FACTORIAL system to include a panel of nuclear receptors from some or all the following species: human (Homo sapiens), mouse (Mus musculus), frog (Xenopus laevis), zebrafish (Danio rerio), chicken (Gallus gallus), and turtle (Chrysemys picta). The ECOTOX-FACTORIAL format uses HepG2, a human liver cell line, with measurements taken at 24 hours after chemical dosing in a 24-well plate. Xsp2 included 3 nM 6-alpha-fluorotestosterone and 1.5 nM norgestrel to stimulate the androgen receptor.ATG_GAL4_XSP2 is one of 29 assay components measured or calculated from the ATG_XSP2_multi-species_TRANS assay. It is designed to make measurements of mRNA induction, a form of inducible reporter, as detected with fluorescence intensity signals by Reverse transcription polymerase chain reaction (RT-PCR) and Capillary electrophoresis technology.This assay endpoint, ATG_GAL4_XSP2, was analyzed in the positive analysis fitting direction relative to DMSO as the negative control and baseline of activity. […] Furthermore, this assay endpoint can be referred to as a secondary readout, because this assay has produced multiple assay endpoints where this one serves a background control function. […]
# [2] = target: chicken Estrogen Receptor (ERa), ESR1 (gene 396099) (UniProt P06212); experiment: ATG_chERa_XSP2: Attagene TRANS-FACTORIAL Multi-Species (XSP2) HepG2 Assay for chicken Estrogen Receptor (ERa) (AID 2283817);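 note: actives raise reporter signal above DMSO so AC50 reflects ER activation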
# Outline: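 Readout: fluorescent reporter-transcript fragments resolved by capillary electrophoresis after RT-PCR and HpaI cut. Chicken ERa-Gal4 fusion in transiently transfected HepG2, dosed for 24 h; activity taken as increase over DMSO baseline.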
# Sequence of chicken Estrogen Receptor (ERa), ESR1 (gene 396099) (P06212 whole entry, looked up, the tested form may be a part): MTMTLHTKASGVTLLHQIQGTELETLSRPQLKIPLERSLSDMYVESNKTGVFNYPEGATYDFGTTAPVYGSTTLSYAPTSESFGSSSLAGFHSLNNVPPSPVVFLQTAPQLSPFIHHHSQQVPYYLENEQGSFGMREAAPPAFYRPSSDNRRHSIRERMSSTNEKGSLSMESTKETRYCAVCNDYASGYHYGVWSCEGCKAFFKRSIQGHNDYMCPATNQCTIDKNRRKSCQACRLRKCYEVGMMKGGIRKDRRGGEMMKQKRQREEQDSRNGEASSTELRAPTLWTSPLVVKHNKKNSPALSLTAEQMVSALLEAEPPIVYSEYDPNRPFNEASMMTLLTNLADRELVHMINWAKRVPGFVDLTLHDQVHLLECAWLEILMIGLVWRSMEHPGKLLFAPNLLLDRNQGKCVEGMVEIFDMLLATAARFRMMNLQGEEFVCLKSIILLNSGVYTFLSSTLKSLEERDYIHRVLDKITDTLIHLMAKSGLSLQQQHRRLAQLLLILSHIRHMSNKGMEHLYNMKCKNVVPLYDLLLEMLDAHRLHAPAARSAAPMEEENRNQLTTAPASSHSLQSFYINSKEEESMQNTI
# Sequence of GAL4 Transcription Factor (Internal Marker), GAL4 (gene 855828) (P04386 whole entry, looked up, the tested form may be a part): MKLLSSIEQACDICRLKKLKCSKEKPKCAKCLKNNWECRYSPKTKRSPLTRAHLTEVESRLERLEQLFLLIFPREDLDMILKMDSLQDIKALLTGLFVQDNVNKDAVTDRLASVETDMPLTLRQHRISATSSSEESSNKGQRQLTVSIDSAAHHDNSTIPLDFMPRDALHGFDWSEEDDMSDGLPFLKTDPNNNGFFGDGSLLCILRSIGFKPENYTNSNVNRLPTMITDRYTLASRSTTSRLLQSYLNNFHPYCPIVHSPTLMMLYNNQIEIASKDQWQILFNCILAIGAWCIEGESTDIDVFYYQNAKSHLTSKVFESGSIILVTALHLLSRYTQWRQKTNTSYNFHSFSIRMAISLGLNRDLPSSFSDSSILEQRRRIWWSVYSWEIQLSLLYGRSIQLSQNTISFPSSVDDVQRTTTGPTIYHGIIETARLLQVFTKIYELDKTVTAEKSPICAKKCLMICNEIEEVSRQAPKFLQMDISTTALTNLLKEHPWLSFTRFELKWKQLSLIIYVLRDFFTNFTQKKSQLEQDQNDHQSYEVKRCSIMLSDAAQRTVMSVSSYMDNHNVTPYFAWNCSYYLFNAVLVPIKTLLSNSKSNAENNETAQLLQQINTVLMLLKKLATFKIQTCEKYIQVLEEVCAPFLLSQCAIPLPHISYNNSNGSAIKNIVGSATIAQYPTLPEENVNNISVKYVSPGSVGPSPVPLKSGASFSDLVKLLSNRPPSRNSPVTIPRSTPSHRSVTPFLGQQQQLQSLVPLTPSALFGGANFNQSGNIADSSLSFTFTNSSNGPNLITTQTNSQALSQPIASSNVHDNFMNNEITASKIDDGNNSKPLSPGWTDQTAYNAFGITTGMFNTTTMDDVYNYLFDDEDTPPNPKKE
smiles,measurement,setting,value
CC(=O)c1cc2c(cc1C)C(C)(C)C(C)CC2(C)C (configuration not stated),outcome,[1],inactive
same,outcome,[2],inactive
